These results are taken from the supplement of paper PMC8728848.

What all share (assay): glycan array binding signal (z-score within array); higher = stronger binding
Details in all cases: glycan notation: IUPAC condensed, linker removed

Experiment [1] has as its target Neu5Ac(a2-6)Gal(b1-4)GlcNAc(b1-6)GalNAc. The procedure, abridged: (§1)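 The Consortium for Functional Glycomics database supplied 3228 glycan arrays, of which those lacking an available protein sequence were dropped. The binding signal, a within-array Z-score, was averaged across arrays of the same protein sequence and across linkers. Negative scores can be read as non-binding.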

The target of experiment [2] is Neu5Ac(a2-8)Neu5Ac(a2-8)Neu5Ac(a2-3)Gal(b1-4)Glc. The procedure, abridged:
as §1

In experiment [3] the target is Neu5Ac(b2-6)Gal(b1-4)GlcNAc. The method in brief:
as §1

For experiment [4], the target named is Neu5Ac9Ac(a2-3)Gal(b1-3)GlcNAc. The method in brief: as §1
Experiment [5] concerns the target Neu5Gc(a2-3)Gal(b1-4)[Fuc(a1-3)]GlcNAc. The method in brief: as §1
For experiment [6], the target named is Neu5Gc(a2-6)GalNAc. The method in brief: as §1
Experiment [7] addresses Fuc(a1-2)Gal(b1-3)GlcNAc(b1-2)Man(a1-3)[Fuc(a1-2)Gal(b1-3)GlcNAc(b1-2)Man(a1-6)]Man(b1-4)GlcNAc(b1-4)GlcNAc. The procedure, abridged: as §1
Experiment [8] deals with Fuc(a1-2)Gal(b1-3)GlcNAc(b1-2)Man(a1-3)[Fuc(a1-2)Gal(b1-3)GlcNAc(b1-2)Man(a1-6)]Man(b1-4)GlcNAc(b1-4)[Fuc(a1-6)]GlcNAc. The method in brief:
as §1

The target in experiment [9] is Fuc(a1-2)Gal(b1-4)Fuc(a1-3)]GlcNAc(b1-2)Man(a1-3)[Fuc(a1-2)Gal(b1-4)[Fuc(a1-3)]GlcNAc(b1-2)Man(a1-6)]Man(b1-4)GlcNAc(b1-4)GlcNAc. The method in brief: as §1
Experiment [10] concerns the target Fuc(a1-2)Gal(b1-4)Glc. The method in brief:
as §1

For experiment [11], the target named is Fuc(a1-2)Gal(b1-4)GlcNAc(b1-2)Man(a1-3)[Fuc(a1-2)Gal(b1-4)GlcNAc(b1-2)Man(a1-6)]Man(b1-4)GlcNAc(b1-4)[Fuc(a1-6)]GlcNAc. The method in brief:
as §1

Experiment [12] has as its target Fuc(a1-2)[Gal(a1-3)]Gal(b1-3)GlcNAc(b1-3)GalNAc. The method in brief: as §1
Experiment [13] addresses Fuc(a1-2)[Gal(a1-3)]Gal(b1-4)GlcNAc(b1-2)Man(a1-3)[Fuc(a1-2)[Gal(a1-3)]Gal(b1-4)GlcNAc(b1-2)Man(a1-6)]Man(b1-4)GlcNAc(b1-4)[Fuc(a1-6)]GlcNAc. The procedure, abridged:
as §1

Experiment [14] concerns the target Fuc(a1-2)[Gal(a1-3)]Gal(b1-4)GlcNAc(b1-3)[Fuc(a1-2)[Gal(a1-3)]Gal(b1-4)GlcNAc(b1-6)]GalNAc. The method in brief: as §1
Experiment [15] concerns the target Fuc(a1-2)[GalNAc(a1-3)]Gal(b1-4)GlcNAc(b1-3)Gal(b1-4)GlcNAc. The method in brief:
as §1

Experiment [16] concerns the target Fuc(a1-2)[GalNAc(a1-3)]Gal(b1-4)GlcNAc(b1-3)[Fuc(a1-2)[GalNAc(a1-3)]Gal(b1-4)GlcNAc(b1-6)]GalNAc. The procedure, abridged: as §1
Experiment [17] concerns the target Fuc(a1-2)[GalNAc(a1-3)]Gal(b1-4)GlcNAc(b1-6)GalNAc. The method in brief: as §1
In experiment [18] the target is Fuc(a1-2)[GalNAc(a1-3)]Gal(b1-4)[Fuc(a1-3)]GlcNAc. The method in brief:
as §1

In experiment [19] the target is Fuc(a1-3)[Gal(b1-4)]GlcNAc. The method in brief:
as §1

Experiment [20] concerns the target Fuc(a1-3)[Gal3S(b1-4)]GlcNAc6S. The procedure, abridged: as §1
Experiment [21] deals with Gal(a1-3)Gal(b1-3)GlcNAc. The procedure, abridged:
as §1

Experiment [22] has as its target Gal(a1-3)Gal(b1-3)GlcNAc(b1-2)Man(a1-3)[Gal(a1-3)Gal(b1-3)GlcNAc(b1-2)Man(a1-6)]Man(b1-4)GlcNAc(b1-4)GlcNAc. The method in brief: as §1
For experiment [23], the target named is Gal(a1-3)Gal(b1-4)GlcNAc(b1-3)GalNAc. The method in brief: as §1
Experiment [24] deals with Gal(a1-3)GalNAc. The method in brief: as §1
In experiment [25] the target is Gal(a1-4)Gal(b1-3)GlcNAc(b1-2)Man(a1-3)[Gal(a1-4)Gal(b1-3)GlcNAc(b1-2)Man(a1-6)]Man(b1-4)GlcNAc(b1-4)GlcNAc. The procedure, abridged: as §1
For experiment [26], the target named is Gal(b1-3)GlcNAc(b1-2)Man(a1-3)[GlcNAc(b1-4)][Gal(b1-3)GlcNAc(b1-2)Man(a1-6)]Man(b1-4)GlcNAc(b1-4)GlcNAc. The method in brief: as §1
The target of experiment [27] is Gal(b1-3)GlcNAc(b1-3)Gal(b1-4)GlcNAc(b1-2)Man(a1-3)[Gal(b1-3)GlcNAc(b1-3)Gal(b1-4)GlcNAc(b1-2)Man(a1-6)]Man(b1-4)GlcNAc(b1-4)GlcNAc. The procedure, abridged: as §1
Experiment [28] concerns the target Gal(b1-4)GlcNAc(b1-2)Man(a1-3)[GlcNAc(b1-4)][Gal(b1-4)GlcNAc(b1-2)Man(a1-6)]Man(b1-4)GlcNAc(b1-4)GlcNAc. The procedure, abridged:
as §1

Experiment [29] has as its target Gal(b1-4)GlcNAc(b1-2)[Gal(b1-4)GlcNAc(b1-6)]Man(a1-6)[Gal(b1-4)GlcNAc(b1-2)Man(a1-3)]Man(b1-4)GlcNAc(b1-4)GlcNAc. The method in brief: as §1
The target of experiment [30] is Gal(b1-4)GlcNAc(b1-3)Gal(b1-4)GlcNAc. The procedure, abridged: as §1
Experiment [31] concerns the target Gal6S(b1-4)GlcNAc. The method in brief: as §1
For experiment [32], the target named is GlcNAc(b1-3)Gal. The method in brief:
as §1

In experiment [33] the target is GlcNAc(b1-4)GlcNAc. The procedure, abridged:
as §1

Experiment [34] addresses GlcNAc6S(b1-3)Gal(b1-4)GlcNAc. The procedure, abridged: as §1
The target in experiment [35] is Neu5Ac(a2-3)Gal(b1-3)GalNAc. The procedure, abridged: as §1
Experiment [36] deals with Neu5Ac(a2-3)Gal(b1-3)GalNAc(b1-3)Gal(a1-4)Gal(b1-4)Glc. The method in brief: as §1
The target of experiment [37] is Neu5Ac(a2-3)Gal(b1-3)GlcNAc(b1-2)Man(a1-3)[GlcNAc(b1-4)][Neu5Ac(a2-3)Gal(b1-3)GlcNAc(b1-2)Man(a1-6)]Man(b1-4)GlcNAc(b1-4)GlcNAc. The method in brief: as §1
The target of experiment [38] is Neu5Ac(a2-3)Gal(b1-3)[Fuc(a1-4)]GlcNAc. The procedure, abridged:
as §1

The target in experiment [39] is Neu5Ac(a2-3)Gal(b1-4)Glc. The method in brief:
as §1

Experiment [40] concerns the target Neu5Ac(a2-3)Gal6S(b1-4)GlcNAc. The method in brief: as §1
In experiment [41] the target is Neu5Ac(a2-3)Gal6S(b1-4)[Fuc(a1-3)]GlcNAc. The method in brief:
as §1

Experiment [42] deals with Neu5Ac(a2-3)[Neu5Ac(a2-6)]GalNAc. The method in brief:
as §1

Experiment [43] deals with Neu5Ac(a2-6)Gal(b1-4)GlcNAc(b1-2)Man(a1-3)[GlcNAc(b1-4)][Neu5Ac(a2-6)Gal(b1-4)GlcNAc(b1-2)Man(a1-6)]Man(b1-4)GlcNAc(b1-4)GlcNAc. The procedure, abridged: as §1
Experiment [44] deals with Neu5Ac(a2-6)Gal(b1-4)GlcNAc(b1-2)Man(a1-6)[Gal(b1-4)GlcNAc(b1-2)Man(a1-3)]Man(b1-4)GlcNAc(b1-4)GlcNAc. The procedure, abridged:
as §1

The sample as a whole holds a higher share of the strongest signals than the screen did.

B1: truncCC1G-10077 (Coprinopsis cinerea) (protein)
chain: MHHHHHHHHPLPSPGPGWVLIQNGGTGKFLCSTPSGDIGTADGPETVYDYSVQWRFIQREYTGVYHVVNRATGAYLRQIGTSMPSIGLAEENDDELKDWWMLETYDNSEIGLASIISRWTGNVLDHYGGVSVQALDNNTENSYRSWAIIPARDWLTSFSLVNGQGGLCLAAQYAREETRLSTTANVNDFHAQWVFRKPSGSSGYTIQNKYNNHYVGGTSARWELVVCCNKYFGIRNTSTQKYLAIEDGQVTFQDQDMTDRKQCWELCSGRATDTSGNDYDLIYMDDDLLEVMIPWVGDKQGDLKHYIEKRATKKPPKDKGGWQLPAAGLIKKPKFNDIRQLLQELIEQWEWDVVNEEREQIQTLVSIDEAEARRLLGRRPHPDIVAAYQRSRSSTLFRIDRQGYFNIAGDRYVNIQGQYGDDSYFHIALPVGVRFGREQIRRFLRDSLDRSTSVTITPTTCKPPSGGPDYNRDPDSDGDNSWIKWTIAVVGTSAIKHSEL
B1: the “glycan array binding signal (z-score)” value in experiment [1] is 3.21; in experiment [2], 0.249; in [3], -1.25; in [4] it was -1.02; in experiment [5] it was 3.02; in experiment [6], -0.873.

B2: LgFlo1 (Saccharomyces pastorianus), B3IUA8 (protein)
chain: SGSTQACLPVGSRKNGMNVNFYKYSLQDSTTYSDPQYMAYKYSDTKKLGSVSGQTHLSIYYGPNTAFWNTASWSSDLFGFYTTPTNVTVEMTGYFLPPQTGSYTFKFATVDDSAILSVGGSIAFECCAQEQPPITSTDFTINGIKPWDAATPTDIKGSTYMYAGYYYPIKIVYSNAKALARLPVSVVLPDGTEVNDDFEGYVYSFDDDLSQSNCTIPDPSKHTTS
In the case of B2, the “glycan array binding signal (z-score)” value in experiment [7] was 2.1; in experiment [8] it was 3.52; in experiment [9] it was 4.98; in experiment [10] it was -0.137; in [11], 0.313; in experiment [12] it was 11.9. Besides, the “glycan array binding signal (z-score)” value in experiment [13] is 11.9; in experiment [14], 2.44; in experiment [15], -0.328; in [16], 1.81; in [17] it was -0.114; in experiment [18], 0.711. Moreover, the “glycan array binding signal (z-score)” value in experiment [19] was 0.072; in experiment [20], 0.042; in experiment [21], 2.47; in experiment [22], 0.576; in experiment [23], -0.146; in experiment [24], -0.152. Moreover, the “glycan array binding signal (z-score)” value in [25] is 1.89; in [26] it was 0.784; in [27], -0.078; in [28] it was -0.121; in experiment [29] it was 0.549; in experiment [30], -0.291. Besides, the “glycan array binding signal (z-score)” value in experiment [31] is -0.114; in [32] it was -0.087; in [33] it was -0.042; in experiment [34], -0.317; in experiment [35], 5.83; in [36], -0.329. Besides, the “glycan array binding signal (z-score)” value was -0.135 in experiment [37]; -0.245 in experiment [38]; 1.97 in experiment [39]; -0.229 in experiment [40]; -0.151 in experiment [41]; -0.356 in [42]. Besides, the “glycan array binding signal (z-score)” value in experiment [43] was -0.203; in experiment [44], -0.38; in [3], -0.214.
